Screening data (PubChem BioAssay)
Six1-Eya2 blk: blocks human Six1 binding to Eya2; Q15475+O00167; AlphaScreen GST-Six1/His-Eya2 binding, biochemical; hits give low values; activity change, % (test concentration not listed); 360,000 tested, 0.56% active; AID 651725; in the data active means activity change below about -65%; inconclusive means mostly about -30% to -63%
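GST-Six1 + His-Eya2 (5X stock: 250/500 nM); Tris pH 8.0, 300 mM NaCl, 0.05% BSA, 0.02% Tween 20; GSH donor/Ni acceptor beads; 1 h 37 °C dark; AlphaScreen readout.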
CtBP-E1A inh: CtBP/E1A binding inhibition | AlphaScreen GST-E1A/His-CtBP binding, 1536-well; hits give low values | 340,000 tested, 0.49% active | activity change, % (test concentration not listed) | AID 651724; in the data active means activity change below about -65%; inconclusive means mostly about -30% to -63%
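In 5 uL wells, 23 nL compound meets equimolar GST-E1A and His-CtBP (5X stock 125 nM each) for 2 h, 37 °C. Beads (5X, 50 ug/mL) then 1 h, 37 °C, dark.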
TDP1 inh: TDP1 (human) enzyme inhibition; recombinant TDP1, AlphaScreen DNA substrate cleavage; Potency, µM (titrated, usually from 130 µM), usual class: inhibitors; Q9NUW8; 350,000 tested, 0.28% active; further: nearly all actives have a fitted effect of over 40% in size
Target sequence (Q9NUW8 whole entry, looked up): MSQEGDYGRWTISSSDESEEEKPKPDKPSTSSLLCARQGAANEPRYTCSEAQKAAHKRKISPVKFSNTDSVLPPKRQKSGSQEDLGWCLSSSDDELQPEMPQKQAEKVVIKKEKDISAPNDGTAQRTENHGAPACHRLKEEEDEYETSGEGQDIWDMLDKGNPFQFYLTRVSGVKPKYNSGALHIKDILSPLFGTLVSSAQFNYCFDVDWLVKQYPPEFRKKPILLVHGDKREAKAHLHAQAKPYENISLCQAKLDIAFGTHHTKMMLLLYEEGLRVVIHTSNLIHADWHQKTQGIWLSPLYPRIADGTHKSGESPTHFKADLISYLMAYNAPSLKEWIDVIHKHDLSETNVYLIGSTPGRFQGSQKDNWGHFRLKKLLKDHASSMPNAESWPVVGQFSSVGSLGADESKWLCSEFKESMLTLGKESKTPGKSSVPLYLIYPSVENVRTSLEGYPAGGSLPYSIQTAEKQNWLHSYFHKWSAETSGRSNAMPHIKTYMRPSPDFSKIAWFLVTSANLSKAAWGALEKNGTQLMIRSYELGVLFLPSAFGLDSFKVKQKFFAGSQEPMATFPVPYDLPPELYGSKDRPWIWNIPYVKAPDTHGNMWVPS
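E. coli-derived human Tdp1, 1 nM final. Cpd preinc 15 min RT; substrate 15 nM final, 5 min RT; AS bead mix 10 ug/ml final, 10 min RT. Signal loss = tyrosine-FITC cleavage. No-enzyme wells = max signal.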
DT40 TDP1 no CPT: qHTS for Inhibitors of human tyrosyl-DNA phosphodiesterase 1 (TDP1): qHTS in cells in absence of CPT. 420,000 tested, 15% active. Potency, µM (titrated, usually from 46.2 µM), most hits filed as inhibitors. DT40 Tdp1-/- hTDP1 cells, no CPT, ATP luminescence, 48 h; further: nearly all actives have a fitted effect of over 55% in size
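No-CPT arm: Tdp1-/-;hTDP1 DT40 cells (400/well) plus compounds, incubated ≥48 hr at 37 °C. Readout CellTiter-Glo luminescence.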
TDP1 cell CPT: DT40-hTDP1 cell growth loss with CPT. chicken DT40 Tdp1-/-;hTDP1 cells + 20 nM CPT, ATP luminescence, 48 h. Potency, µM (titrated, usually from 46.2 µM), hits mostly inhibitors. 420,000 tested, 12% active. AID 686979; further: nearly all actives have a fitted effect of over 55% in size
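Chicken DT40 Tdp1-/- cells complemented with human TDP1, 400 cells/well, exposed to compounds plus 20 nM camptothecin for at least 48 h at 37 C; viability read as ATP content by CellTiter-Glo luminescence.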
IL1B secr inh: blocks inflammasome-driven IL-1 beta release | 360,000 tested, 4.7% active | AID 743279 | THP-1 LPS/ATP IL-1B secretion, AlphaLISA, 16 h; hits give low values | activity change, % at 57.5 µM; in the data active means activity change below about -50%; inconclusive means mostly about -30% to -49%
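Secreted IL-1B measured by AlphaLISA bead assay after 16 h compound exposure of THP-1 cells; compounds (final up to 57.5 uM) added 1 h before LPS (250 ng/mL) and ATP (1.25 mM) stimulation; lower signal means less secretion.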
Each line names hits and unclear results; the compound was inactive in the other large screens; ! = a repeat was not active. Sampled rows, rich in hits. Any-hit rate of the full collection: about 18%. Unless noted, the call rests on the fitted dose curve; in most records, active means well fitted curve in the direction sought with a large enough effect; inconclusive means small, poorly fitted or top-dose-only effect, or another doubt; inactive means no such curve, though single readings can be large; an effect the other way counts as inactive or inconclusive.

CCN(Cc1ccccc1)Cc1c(O)ccc2oc(C)c(C(=O)Nc3ccc(C)cc3C)c12	DT40 TDP1 no CPT 7.31µM, TDP1 cell CPT 7.31µM (no result: Six1-Eya2 blk, CtBP-E1A inh, IL1B secr inh)
CC1CCN(c2cc(N)c(Cl)cc2[N+](=O)[O-])CC1	IL1B secr inh -78
Cn1c(=NC(=O)c2ccc(S(=O)(=O)N3CCCc4ccccc43)cc2)sc2cc(S(C)(=O)=O)ccc21	none
C(=C\c1ccccc1)/CN1CCN(C(c2cc3ccccc3o2)c2nnnn2-c2ccc3c(c2)OCCO3)CC1 (configuration not stated)	DT40 TDP1 no CPT 14.6µM, TDP1 cell CPT 13µM (no result: TDP1 inh)
CCOc1cccc(C2CC(=O)Nc3cc4c(cc32)OCCO4)c1 (configuration not stated)	DT40 TDP1 no CPT 5.8µM, TDP1 cell CPT 5.2µM (no result: Six1-Eya2 blk, CtBP-E1A inh, IL1B secr inh)
O=c1c2ccccc2oc2ccc(C#CC3(O)CCCCC3)cc12	DT40 TDP1 no CPT inconclusive, TDP1 cell CPT inconclusive (no result: TDP1 inh)
Cc1ccccc1NC(=O)Nc1csc2c1CCCC2	DT40 TDP1 no CPT inconclusive, TDP1 cell CPT inconclusive (no result: Six1-Eya2 blk, CtBP-E1A inh, IL1B secr inh)
Cc1nn(-c2ccccc2)c2c1N(CCCC(=O)NCc1ccc(Cl)cc1)C(=O)CS2	DT40 TDP1 no CPT 23.1µM, TDP1 cell CPT 25.9µM (no result: Six1-Eya2 blk, CtBP-E1A inh, IL1B secr inh)
O=C(N/N=C/C=C/c1ccccc1)c1cnccn1	none
CCOC(=O)N1CCN(C(=O)c2ccc3c(c2)NC(=O)/C(=C\c2cccc(C)c2)S3)CC1	DT40 TDP1 no CPT 13µM, TDP1 cell CPT inconclusive (no result: CtBP-E1A inh)
Cc1ccc2c(c1)C(c1ccccc1)N(C(=O)c1ccc(OC(C)C)cc1)CC(=O)N2 (configuration not stated)	DT40 TDP1 no CPT inconclusive, TDP1 cell CPT inconclusive (no result: Six1-Eya2 blk, CtBP-E1A inh, IL1B secr inh)
CCOc1ccc(-n2c(C)cc(/C=N\NC(=O)CC(=O)NC3CCCCC3)c2C)cc1	DT40 TDP1 no CPT 13µM, TDP1 cell CPT 18µM
Cc1ccc(Nc2nc(NCC3CC3)nc3ccsc23)c(C)c1	DT40 TDP1 no CPT 5.8µM, TDP1 cell CPT 3.66µM, IL1B secr inh inconclusive (no result: TDP1 inh)
Cc1ccc(CNc2nc(NCc3ccccc3)nc3ccsc23)c(C)c1	DT40 TDP1 no CPT inconclusive, TDP1 cell CPT 9.2µM, IL1B secr inh -88.3 (no result: TDP1 inh)
COc1ccc(N(CC(=O)NCCSC2CCCCC2)S(=O)(=O)c2ccccc2)c(OC)c1	none (no result: Six1-Eya2 blk, CtBP-E1A inh, DT40 TDP1 no CPT, TDP1 cell CPT, IL1B secr inh)
Cc1nn(CCCC(=O)NCCc2ccc(Cl)cc2)c(=O)c2nn(-c3ccccc3)c(C)c12	DT40 TDP1 no CPT inconclusive, TDP1 cell CPT inconclusive
Cn1cnc(Sc2ncnc3nc[nH]c23)c1[N+](=O)[O-]	none (no result: CtBP-E1A inh, TDP1 inh)
O=C(CN1CCN(c2ncccn2)CC1)NCc1ccc2c(c1)OCO2	none
O=C(COc1ccccc1Cl)Nc1ccc(C(=O)N2CCCCC2)cc1	DT40 TDP1 no CPT inconclusive, TDP1 cell CPT inconclusive (no result: TDP1 inh)
COc1ccccc1NC(=O)/C(=N/OCc1ccc(C#N)cc1)C(C)=O	none
O=C(COC(=O)c1cc(S(=O)(=O)N2CCOCC2)ccc1F)c1ccc[nH]1	IL1B secr inh -62
COc1cccc(NC(=O)Nc2cccn(Cc3ccccc3)c2=O)c1	DT40 TDP1 no CPT inconclusive, TDP1 cell CPT inconclusive, IL1B secr inh inconclusive
O=C(NCc1nnc(SCC(=O)N2CCCC2)o1)c1ccc(F)cc1	none
CC(=O)Nc1ccccc1	none
CCC/C(O)=C1\C(=O)CC(C)(C)CC1=Nc1ccc(OC)cc1OC	DT40 TDP1 no CPT 2.06µM, TDP1 cell CPT 2.91µM
C/C(=N\NC(=S)NC(C)C)c1ccc(Cl)c([N+](=O)[O-])c1	DT40 TDP1 no CPT 18.4µM, TDP1 cell CPT 18.4µM, IL1B secr inh -91.6 (no result: CtBP-E1A inh)
COc1cc2c(cc1OC)C(COc1ccccc1OC)N(C(=O)CC(C)C)CC2 (configuration not stated)	DT40 TDP1 no CPT 18µM, TDP1 cell CPT inconclusive (no result: Six1-Eya2 blk, CtBP-E1A inh, IL1B secr inh)
Cc1ccc(NC(=O)C(NC2CCCc3ccccc32)c2ccccc2)cc1Cl (configuration not stated)	DT40 TDP1 no CPT 18.4µM, TDP1 cell CPT 2.91µM
FC(F)(F)c1cnc2c(c1)[nH]c(=S)n2-c1ccc(Cl)cc1	DT40 TDP1 no CPT inconclusive, TDP1 cell CPT 20.6µM (no result: TDP1 inh)
CC1OC(CCc2cccc(Cl)c2)Cc2[nH]c(=S)[nH]c(=O)c21 (configuration not stated)	DT40 TDP1 no CPT 26µM, TDP1 cell CPT inconclusive (no result: TDP1 inh)
Cc1ccc(C(=O)NCC(=O)NCC(=O)OCc2ccc(Cl)cc2)cc1	IL1B secr inh -98
CC(C)CC1C(=O)N(Cc2cn(CCC3OCCO3)nn2)CCS(=O)(=O)N1Cc1ccc(-c2ccccc2)cc1 (configuration not stated)	DT40 TDP1 no CPT 21µM, TDP1 cell CPT 18µM (no result: TDP1 inh)
CC(C)NC(=O)C1(C)CCCN1Cc1ccccc1 (configuration not stated)	DT40 TDP1 no CPT inconclusive (no result: TDP1 inh)
Cc1cc(Oc2ccc(Br)cc2)nc(SCC(=O)c2ccccc2)n1	DT40 TDP1 no CPT 21µM, TDP1 cell CPT 23µM
Cc1cc(C)cc(N2CC(C(=O)NC3CCCCC3)CC2=O)c1 (configuration not stated)	none
COc1ccc(NC(=O)CSc2nc3ccccc3c(=O)n2CCCN2CCC(C)CC2)c(OC)c1	DT40 TDP1 no CPT inconclusive, IL1B secr inh -62
Fc1cccc(F)c1/C=N/NC(=S)Nc1cccnc1	TDP1 cell CPT inconclusive
O=C1/C(=C/c2ccc([N+](=O)[O-])cc2)C=C(c2ccccc2)N1c1ccc(O)cc1	DT40 TDP1 no CPT 2.91µM, TDP1 cell CPT 5.17µM, IL1B secr inh -99.3
COc1ccc(CNc2cc(C)nc3ncnn23)c(OC)c1	DT40 TDP1 no CPT 10µM, TDP1 cell CPT inconclusive
